Screen size: about 52,000 compounds; about 1,700 (3.3%) were called active. This is one part of a sample in which actives are shown more often than they occur. A number with no mark means an inactive call. Rule as the data show it: active = survival mostly below about 52% (no sharp cut-off); inactive = mostly above about 56%.

This assay relates to Wild type. The assay can be described thus: growth inhibition of S. aureus wild type versus tarO mutant, primary screen, teichoic acid synthesis inhibitors, RN4220, OD600 (AID 463173). The following applies: S. aureus RN4220 wild type/DeltatarO growth, OD600, 18 h, hits give low values, screened at 18.75 µg/mL (by protocol).
For `COc1ccc2nc3oc(C(=O)NCc4ccccc4OC)cc3cc2c1`, the survival was 88%.

For the compound `CCN(CC)S(=O)(=O)c1ccc(S(=O)(=O)NCc2ccc3c(c2)OCO3)cc1`, the survival was 108%.

`CCc1ccc(NC(=O)CC2C(=O)N(c3cccc(C)c3)C(=O)N2CCC(C)C)cc1` (centres undefined): the survival is 72%.

In the case of `COCCNC(=O)C(=O)Nc1c2c(nn1-c1ccccc1)CS(=O)(=O)C2`, the survival was 76%.

For the compound `Cc1cccc2nc(-c3ccccn3)c(Nc3ccc(F)cc3)n12`, the survival is 4% (active).

Regarding `O=C(NCc1ccc(Cl)cc1)c1cc2ccc3cccnc3c2[nH]1`, the survival is 49%.

As to `CCCNC(=O)C1CCC(Cn2c(=O)c3sccc3n(CC(=O)NCc3cccc(OC)c3OC)c2=O)CC1` (centres undefined), the survival was 133%.

In the case of `CCC(=O)N1c2ccccc2CC1C(=O)NCCCN1CCN(c2ccc(OC)cc2)CC1` (centres undefined), the survival was 88%.

Regarding `CCCN1C(=O)C(NC(=O)c2ccccc2OC)(C(F)(F)F)C(C(=O)OC)=C1C` (centres undefined), the survival is 78%.

On to `CCc1ccc(NC(=O)N(Cc2c[nH]c3ccccc23)C2CCCCCC2)cc1`, for which the survival was 127%.

As to `Cc1ccn2c(Nc3ccccc3C)c(-c3ccccn3)nc2c1`, the survival is 24% (active).

Take `CCCCCNC(=O)c1ccc2c(c1)nc(C)n2-c1cccc(C)c1`: the survival was -2% (active).

Regarding `Cc1cccc(-c2nc3ccccc3o2)c1`, the survival is 119%.

As for `COc1cc(OC)c(NC(=O)Cn2cnc3nc4c(cc3c2=O)CCCC4)cc1Cl`, the survival is -6% (active).

Take `CC(C)(C)c1cc(-c2ccccc2)n[nH]1`: the survival is 132%.

As to `COCCCNC(=O)CCn1c(=O)c2ccccc2n(CC(=O)Nc2c(C)cc(C)cc2C)c1=O`, the survival was 84%.

Take `O=C(Nc1ccc(C(=O)N2CCN(c3ccc(Cl)cc3)CC2)cc1)c1nsc2ccccc12`: the survival was 81%.

`Cc1nc(-c2ccccc2)sc1-c1ccc(SCC(=O)Nc2ccccc2)nn1`: the survival was 41%.

As to `CCOc1ccccc1N(CC)C(=O)Nc1cn(C)c(=O)c2ccccc12`, the survival is 78%.

Consider `Cc1cc([N+](=O)[O-])ccc1NC(c1nnc(-c2ccccc2)o1)c1ccccc1F` (centres undefined), for which the survival is 99%.

`COC(=O)COc1ccc(Oc2nc(NC(C)(C)C)nc(N(C)C)n2)nn1`: the survival is 85%.

On to `COc1ccc(NC(=O)CSc2nc(-c3ccc(OC)c(OC)c3)[nH]c2-c2ccc(C)cc2)cc1`, for which the survival was 139%.

In the case of `O=c1c2sc3ccccc3c2n(Cc2ccccc2F)c(=O)n1CCc1ccccc1`, the survival was 86%.

As for `Cc1ccc(CCNC(=O)CCS(=O)(=O)c2cc3c(cc2Cl)NC(=O)CO3)cc1`, the survival is 91%.

For the origin of these results see PubChem BioAssay AID463173 (ICCB-Longwood Screening Facility, Harvard Medical School, 2010).
